PubChem BioAssay (NCI)
This is part of a sample that, as a whole, favours compounds with a hit. Of some 83,000 tested, about 20% had one in any assay.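 A percent growth of 40 corresponds to 60% growth inhibition; 0 means no net growth; -100 means all cells died. Active threshold: below 10.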 Unmarked numbers belong to inactive results. Activity calls are given as the source filed them.

system: SK-MEL-5 melanoma; test: NCI-60 one-dose screen, 48 h (100 = growth as untreated, 0 = no growth, -100 = all killed); conditions: 10 µM unless noted

| SMILES | growth |
| --- | --- |
| NS(=O)(=O)c1ccc(-n2cc(CC=O)nn2)cc1 | 100% |
| COc1ccc(N)cc1C(=O)Nc1cccc(-c2cc(=O)c3c(OC)c(OC)c(OC)cc3o2)c1 | 41% |
| O=C(CSc1nnc(-c2ccc(Cl)cc2)n1-c1ccccc1)Nc1ccc(F)cc1 | 96.4% |
| O=C(c1cccc(F)c1)n1ccc2cc(NC(=S)Nc3cccnc3)ccc21 | 99.6% |
| O=C(O)c1ccc(-n2cc(CNc3ccc(Cl)cc3)c(-c3ccc(F)cc3)n2)cc1 | 84.8% |
| CCC(CC)N1C(=O)/C(=c2\sc3n(c2=O)C2C(NN=3)N(CC)C(=O)N2CC)c2ccccc21 (centres undefined) | -20.1% (active) |

system: UACC-62 melanoma; test: as above; conditions: 10 µM unless noted

| SMILES | growth |
| --- | --- |
| O=C(NCCCNc1cc(-c2cn(-c3ccccc3)nc2-c2cccc(O)c2)ccn1)Nc1cccc(C(F)(F)F)c1 | 19.9% |
| Cc1[nH]nc2ccc(-c3nc4cnc(N5CCN(C)CC5)cn4c3Nc3ccc(F)cc3Br)cc12 | 17.9% |
| O=C(/C=C/c1cccc(O)c1)c1ccc(O)cc1 | 80% |
| C#Cc1ccc(NC(=O)c2ccc(/C=C/C(=O)c3nccn3C)cc2)c(F)c1 | 29.9% |
| O=C(Nc1ccc(F)cc1)c1cc(-c2ccc(F)cc2F)ccc1O | 5.12% (active) |
| Oc1ccc(CSc2nnc(-c3ccc(Oc4ccccc4)cc3)o2)c2cccnc12 | 22.6% |
| Cc1ccc(NC(=O)c2ccc(CN3CCN(C)CC3)c(C(F)(F)F)c2)cc1Oc1ccc(-c2[nH]nc3ncnc(N)c23)cc1 | 82.6% |
| N#Cc1c(NC(=O)c2ccccc2C(F)(F)F)sc2c1CCC(=O)C2 | -26.9% (active) |
| CCN(CC)c1ccc2cc(C(=O)NCCOCCOCCOCCn3cc(CCC(=O)Nc4ccc(C(=O)c5ccc(NC(=O)OC(C)(C)C)cc5)cc4)nn3)c(=O)oc2c1 | 32.1% |
| CS(=O)(=O)c1ccc(-c2nn(-c3ccccc3)cc2/C=N/NC(=O)c2ccncc2)cc1 | 82.4% |
| Cc1ccc(S(=O)(=O)N/N=C/c2cn(-c3ccc(F)cc3)nc2-c2ccc(S(C)(=O)=O)cc2)cc1 | 91.6% |
| CS(=O)(=O)c1ccc(-c2nn(-c3ccccc3)cc2/C=C/C(=O)c2ccc(Br)cc2)cc1 | 78.9% |
| O=C(NCCCNc1cc(-c2cn(-c3ccccc3)nc2-c2cccc(O)c2)ccn1)Nc1ccc(F)cc1 | 8.05% (active) |
| Fc1ccc(-c2cc3nc(C(Cl)Cl)nc(-c4cccs4)n3n2)cc1 | 45.8% |
| COc1ccc([C@H]2c3[nH]c4ccccc4c3C[C@@H]3C(=O)N(C4CCN(Cc5ccccc5)CC4)CC(=O)N23)c(OC)c1 | 87.2% |
| Cn1ccnc1C(=O)/C=C/c1ccc(C(=O)Nc2ccc(NC(=O)CCNC(=O)c3csc(Br)n3)cc2)cc1 | 68.3% |
| Cc1nn(-c2ccccc2)cc1/C=N/Nc1nc(Nc2ccccc2)nc(Nc2ccc(S(N)(=O)=O)cc2)n1 | -27.8% (active) |

| SMILES | growth |
| --- | --- |
| COCCC[C@H]1O[C@@](O)([C@H](C)[C@@H]2CC(OC)C(O)/C=C(C)/C=C(C)/C=C(\C)C(OC3O[C@@H](C)[C@H](O)C(O)[C@@H]3O)C(C)/C=C(C)/C=C(OC)/C=C(\C)C(=O)O2)C(OC)C(O)[C@]1(C)O[C@H]1C[C@@H](O)[C@H](O[C@H]2C[C@](C)(O)[C@H](O)C(C)O2)C(C)O1 (some centres undefined) | 58.4% |
| COc1ccc(N2C(=O)c3cc(OC)c(OC)cc3NC2SCc2ccccc2)cc1 (centres undefined) | 93.8% |
| Cc1cc2nc(C(Cl)Cl)nc(-c3ccco3)n2n1 | 78.2% |
| COc1ccc(S(=O)(=O)NCCCNc2nccc(-n3cnc4ccccc43)n2)cc1 | 76.3% |
| O=C(NCCCNc1cc(-c2cn(-c3ccccc3)nc2-c2cccc(O)c2)ccn1)Nc1cc(C(F)(F)F)cc(C(F)(F)F)c1 | 73% |
| COc1cc(/C=C/C(=O)c2ccc(NC(=O)CSc3nnc(-c4ccc5nc(-c6ccccc6)[nH]c5c4)o3)cc2)cc(OC)c1OC | 83% |
| O=c1oc2ccc(-c3ccc(F)cc3F)cc2c(=O)n1-c1cccc(C(F)(F)F)c1 | -6.07% (active) |
| C#CCOc1ccccc1C(Nc1ccccc1)c1nnnn1C1CCCCC1 (centres undefined) | 63.3% |
| CN1C(=O)N(C)C2Nn3c(s/c(=C\c4ccccn4)c3=O)=NC21 (centres undefined) | 90.6% |
| CNC(=O)c1cc(N2CCc3cc(NC(=O)Nc4ccc(Cl)c(Cl)c4)ccc32)ccn1 | 78.9% |
| NS(=O)(=O)c1ccc(-n2cc(CC=O)nn2)cc1 | 95.7% |
| COc1ccc(N)cc1C(=O)Nc1cccc(-c2cc(=O)c3c(OC)c(OC)c(OC)cc3o2)c1 | 61.2% |
| O=C(CSc1nnc(-c2ccc(Cl)cc2)n1-c1ccccc1)Nc1ccc(F)cc1 | 82.4% |
| O=C(c1cccc(F)c1)n1ccc2cc(NC(=S)Nc3cccnc3)ccc21 | 86.8% |
| O=C(O)c1ccc(-n2cc(CNc3ccc(Cl)cc3)c(-c3ccc(F)cc3)n2)cc1 | 77.4% |
| CCC(CC)N1C(=O)/C(=c2\sc3n(c2=O)C2C(NN=3)N(CC)C(=O)N2CC)c2ccccc21 (centres undefined) | 15.2% |
